Source: PubChem BioAssay AID493201 (National Center for Advancing Translational Sciences (NCATS), 2011)
Results filed as inconclusive are left out. Where a call stands in place of a potency, no number is given. Active and inactive are the calls of the source. The call rests on the fitted dose curve; in most records, active means well fitted activation curve with a large enough effect; inconclusive means small, poorly fitted or top-dose-only effect; inactive means no such curve, though single readings can be large or run the other way.
Potency means the concentration at half of the fitted maximal effect.

Assay: qHTS Assay for Identifying a Potential Treatment of Ataxia-Telangiectasia: Secondary assay (no NCS) hit validation;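 further: phosphorylated KAP1 signal as a proxy for ATM-like kinase activity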
Details: A-T patient fibroblasts, AlphaLISA, no DNA damage added, 90 min; series mostly up to 76.9 µM
Procedure, shortened: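 Without NCS-induced DNA breaks, ATM-like activity scored as phospho-KAP1 AlphaLISA signal (pKAP1/total KAP1 bead pair) in ATM-null F2112 fibroblasts; compound series up to 76.7 uM final, 37C incubation, lysates read on AlphaScreen protocol.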
In the case of `CCn1c(=NC(=O)CN2C(=O)CCC2=O)sc2c(OC)ccc(OC)c21`, the Potency is reported as 0.923 µM (active). With `O=C(O)CCCC(=O)N1N=C(c2ccccc2)CC1c1cccs1` (centres undefined) the Potency was “inactive”. For `O=[N+]([O-])c1ccc(F)cc1F`, the Potency was 32.8 µM (active). For `CC(C)Nc1nc(Oc2ccc(=O)n(-c3ccccc3)n2)nc(N(C)C)n1`, the Potency was “inactive”. For `CCOc1cccc(C(=O)Nc2ccccc2N2CCN(C(=O)C(C)C)CC2)c1`, the Potency was “inactive”. With `CC(C)(CO)NC(=O)c1ccc2c(c1)C(=O)c1ccccc1-2` the Potency was “inactive”. With `CC(Oc1ccccc1)C(=O)Nc1cccc(NC(=O)c2ccco2)c1` (centres undefined) the Potency was “inactive”. With `COc1ccc(CCn2c(S)nc3ccccc3c2=O)cc1` the Potency was 41.2 µM (active). For `COc1ccc2nc(NCCCNC(=O)c3cc(OC)c(OC)c(OC)c3)c(C#N)cc2c1`, the Potency was “inactive”. In the case of `Cc1cc2nc3ccc(=[N+](C)C)cc-3sc2cc1N`, the Potency is reported as “inactive”. In the case of `CCOc1cc(/C=C/c2nc3ccccc3c(=O)[nH]2)ccc1O`, the Potency is reported as “inactive”. For `c1ccc2c(c1)nc(Nc1ccc(N3CCCCC3)cc1)c1nncn12`, the Potency was “inactive”. With `CC(C)C1CC(CCN)(c2ccccc2)CCO1` (centres undefined) the Potency was “inactive”. With `CNC(=O)Cc1csc2ccc(C)cc12` the Potency was “inactive”. In the case of `CN(C)c1cc(Nc2ccc(O)cc2)c([N+](=O)[O-])c2nonc12`, the Potency is reported as “inactive”. In the case of `COc1cccc(OCCc2c(C)n[nH]c2C)c1`, the Potency is reported as “inactive”. With `COc1ccc(-c2csc(-c3ccc(O)cc3)n2)cc1` the Potency was “inactive”. For `CC(=O)Nc1ccc(S(=O)(=O)NCC2(N3CCOCC3)CCCCC2)cc1`, the Potency was “inactive”. In the case of `C=CS(=O)(=O)c1sc(Cl)c(N2CCOCC2)c1[N+](=O)[O-]`, the Potency is reported as “inactive”.
